Source: PubChem BioAssay
The sample as a whole holds a higher share of hits than the screen did.
Pf Dd2 inh: Plasmodium falciparum Dd2 growth inhibition | actives 4.3% (n = 120,000) | Potency, µM (top dose mostly 28.9 µM), usual class: inhibitors | P. falciparum Dd2 growth, SYBR Green, 72 h; active = well fitted inhibition curve with a large enough effect; also: nearly all actives have a fitted effect of over 65% in size
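Readout: SYBR Green fluorescence, 485 nm excitation, 535 nm emission, after ~16 h lysis at 37C. Before that, Dd2-infected red cells (2.5% hematocrit) grew 72 h with compound, 29 uM top final concentration.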
Of the large screens only hits and unclear results are named; the others gave an inactive call.

O=C(Cn1c(-c2cccs2)cc2ccccc21)NCCCN1CCN(c2ccc(F)cc2)CC1	Pf Dd2 inh 10µM
COc1ccc(C(=O)N[C@@H]2CCC[C@@H]2C(=O)NCc2ccc(OC(F)(F)F)cc2)cc1	none
CN(C)C(=O)CN1C(=O)CO[C@H](c2ccc(NS(=O)(=O)Cc3ccccc3)cc2)[C@H]1CO	none
c1cc(-c2cc(-c3ccc(N4CCOCC4)nc3)cn3cncc23)ccn1	none
Cc1ccc(-c2ccc3nnc(CNC(=O)c4ccc(C)cc4C)n3n2)cc1	none
CCCN1CCCC2(Cc3ccccc3CN(C(=O)CCCC(=O)O)C2)C1 (stereo not given)	none
CC(C)(C)OC(=O)N1CCC(c2c(C(=O)N3CCOCC3)cnn2-c2cccc(F)c2)CC1	none
COc1cccc(CC(=O)N2CCCC3(C2)NC(=O)N(Cc2cc(C)ccc2C)C3=O)c1 (stereo not given)	none
CCOc1ccccc1Nc1sc(C(=O)c2ccccc2)c(N)c1C(=O)Nc1ccccc1	none
O=C(c1ccccn1)N1CCCCCC1c1nnc(-c2ccccc2)o1 (stereo not given)	none
O=C(NCCc1ccccc1)N(C1CCOCC1)C1CCN(Cc2cccnc2)CC1	none
Cc1nc(CCNc2nc(-c3ccccn3)nc3c2c(C)nn3C)no1	none
O=C(CCC1CCCN(Cc2cccn2-c2nccs2)C1)Nc1ccccc1F (stereo not given)	Pf Dd2 inh 7.08µM
Cc1nc2c(C(=O)NCCc3ccc(Cl)cc3)cnn2c(C)c1Cc1ccc(F)cc1	none
O=C(c1ccncc1)N1CCCN(Cc2cccnc2)c2ccccc21	none
NC(=O)COc1cccc(C(=O)N2C[C@H](CO)C[C@H](CN3CCCC3)C2)c1	none
COc1cccc(CN2CCCOCCNC(=O)CC2)c1OC	none
Cc1ccsc1C(=O)N1CCC2(CC1)CC(N(C(=O)c1ccccc1)C1CC1)CCO2 (stereo not given)	none
O=C(CN1CCNCC1)NCc1nc(-c2cccc(F)c2)c(-c2ccccn2)[nH]1	none
CC(C)OC(=O)c1cccnc1SCC(=O)Nc1ccc(C(F)(F)F)cc1Cl	Pf Dd2 inh 3.2µM
COc1ccc(CNC(=O)C[C@@H]2C[C@H]3O[C@H](CNC(=O)NC(C)C)[C@@H](O)[C@H]3O2)cc1	none
COc1ccc(NC(=O)Nc2ccc(C)n(CC(=O)Nc3cccc(C)c3)c2=O)cc1	none
COC(=O)c1c(-c2ccc(Cl)cc2)noc1N1CCN(c2ccc(C(C)=O)cc2)CC1	none
COc1ccccc1CNC(=O)c1ccc(CSc2nc3ccncc3n2Cc2ccccc2C)cc1	Pf Dd2 inh 7.1µM
CN1C[C@H](C(=O)Nc2ccncn2)C[C@H]1c1cccc(C(F)(F)F)c1	none
COc1ccccc1-c1nnc([C@H]2CCN(Cc3cccnc3)C2)o1	Pf Dd2 inh 12.6µM
Cc1noc([C@@H]2CN(C(=O)c3occc3C)C[C@H]2CO)n1	none
COc1ccc(-n2cc(CN3CCC(O)CC3)c(-c3cccc(F)c3)n2)cc1	Pf Dd2 inh 13µM
CN(C)C(=O)NCc1cc2n(n1)CCN(Cc1cn[nH]c1-c1ccccc1)C2	none
Cc1ccc(NC(=O)Cn2cccc2-c2nc(-c3ccc4c(c3)OCO4)no2)cc1C	none
CN(Cc1cccnc1)c1ccc2ncc(Nc3ccc4c(c3)OCO4)n2n1	Pf Dd2 inh 7.9µM
COc1cc(=O)n2c(c1C(=O)NCc1ccc(F)cc1)CCCC2	none
CCn1cc(C(=O)NCCCN(CC(C)C)CC(C)C)c(=O)c2cc(S(=O)(=O)N3CCc4ccccc4C3)ccc21	none
COc1ccc(C(=O)/C=C/c2cn(CC(O)CN3CCc4ccccc43)c3ccccc23)cc1 (stereo not given)	none
COc1ccc(OC)c(NC(=O)CSC2=Nc3ccccc3C3=NC(CC(=O)NCc4ccco4)C(=O)N23)c1 (stereo not given)	none
CC(C)CNC(=O)C(NC(=O)CC(C)C)C1CCN(C(=O)c2ccccc2)CC1 (stereo not given)	none
O=C1NCc2ccccc2CC12CCCCN2CC1CCOCC1 (stereo not given)	none
COc1ccc(C2=NOC3(CCN(Cc4ccccc4)C3)C2)cc1 (stereo not given)	none
COc1ccc(NC(=O)Cn2c(=O)n(CC(=O)NCCc3ccccc3)c(=O)c3ccccc32)cc1	none
CCNc1cc(N2CCN(C3CCCCC3)CC2)c2noc3c2c1C(=O)c1ccccc1-3	Pf Dd2 inh 5.01µM
CCOc1ccc2c(c1)c(=O)c(C(=O)c1ccccc1)cn2Cc1ccccc1	none
C#CCNC(=O)C1CCc2nnc(-c3ccc(Cl)nc3)n21 (stereo not given)	none
Cc1nc2ncccn2c1C(=O)N1CCn2nc(CO)cc2C1	none
CC(=O)N1CCN([C@H]2[C@@H]3OC[C@@H](O3)[C@@H](NC(=O)Nc3cccc(C(F)(F)F)c3)[C@@H]2O)CC1	none
O=C1CCN(C(=O)c2ccsc2)CCCC(c2nc(-c3cccnc3)no2)CCN1 (stereo not given)	none
Cc1noc(-c2ccn3c(CNC(=O)c4nccc5ccccc45)nnc3c2)n1	none
CS(=O)(=O)c1ccc(CN2CC[C@H](c3nc4ncccc4[nH]3)C2)cc1	none
CCN1c2cc(C(=O)NCc3cccc(Br)c3)ccc2C(=O)N2CCCCC21 (stereo not given)	none
CCCCCCNc1ncnc2c1sc1nc(N3CCOCC3)c3c(c12)CCCC3	Pf Dd2 inh 8.9µM
CCc1ccc(CNC(=O)c2cc(-c3ccc(Cl)s3)nc3ccccc23)cc1	none
CCCCCOc1ccccc1Cn1c(=O)oc2ccc(C)cc21	none
O=C1NC2(CCN(CC3CC3)CC2)COc2ccccc21	none
COc1ccc(Cl)cc1NC(=O)c1cnc(SC)nc1-c1ccccc1	none
COCCc1noc(C2CN(C(=O)c3cn(C)cn3)C2)n1	none
CCN1CCN(C(=O)c2ccc3c(c2)N(Cc2ccccc2F)C(=O)c2ccccc2S3=O)CC1 (stereo not given)	Pf Dd2 inh 0.28µM
Cc1ccc(-c2noc([C@@H]3Cc4nc[nH]c4CN3Cc3cccs3)n2)cc1	none
Cc1nn(Cc2ccccc2)c(C)c1[C@@H]1C=C[C@@H](NC(=O)CSCC(=O)O)C1	none
O=C1NC2(CCN(CC3CCCCC3)CC2)COc2ccccc21	Pf Dd2 inh 10µM
O=C(c1cccc2c1NCCC2)N1CCn2nc(C(O)C3CC3)cc2C1 (stereo not given)	none
CC(Oc1ccccc1)C(=O)N1CCC(n2cc(-c3nc(C(C)C)no3)nn2)CC1 (stereo not given)	none
CCN(CC)C(=O)c1ccc2c(c1)n(Cc1ccc(OC)cc1)c(=O)c1ccnn12	none
Cc1ccc(C(=O)NCc2nnc3c(-c4nc(C5CC5)no4)cccn23)cc1C	none
Cc1cccc(-c2nn3c(=O)cc(CN4CCN(S(=O)(=O)c5ccc(Cl)cc5)CC4)nc3s2)c1	Pf Dd2 inh 8.9µM
Oc1ccc(Cl)cc1Nc1nc2ccccc2n2cnnc12	none
CCSc1ncc(Cl)c(C(=O)N2CCN(c3ccccc3OC)CC2)n1	none
CCNC(=O)N1CCC[C@@H](O)[C@H](NC(=O)c2ccc(OCCOC)cc2)C1	none
CC(=O)c1cccc(NC(=O)Cn2c(=O)n(-c3ccc(F)cc3)c(=O)c3c2cc(C)n3C)c1	none
COc1cccc(Nc2ccnc(-c3nnc(C)n3C3CCCCC3)c2)c1	none
CCN(CC)Cc1nc(C2(O)CCN(Cc3ccc(C(F)(F)F)cc3)CC2)cs1	Pf Dd2 inh 11µM
C=CCn1cc(CN2CCOc3c(O)cc(-c4cccc(Cl)c4)cc3C2)cn1	Pf Dd2 inh 11µM
